From PubChem BioAssay (Tox21)
Unmarked numbers belong to inactive results. Results filed as inconclusive are left out. A call without a number means that no potency is given here. Activity calls are given as the source filed them. Unless noted, calls come from the whole dose curve; as a rule, active = well fitted curve in the direction sought with a large enough effect in the repeat runs; inconclusive = weak or mixed curves; inactive = no such curve, though single readings can be large; an effect the other way counts as inactive or inconclusive.

How the values were obtained:
[1] = qHTS assay to identify small molecule agonists of the estrogen receptor alpha (ER-alpha) signaling pathway in the presence of an antagonist - cell viability counter screen (AID 1259386);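 note: cells exposed to compounds for 22 h at 37 °C before the viability read; nearly all actives have a fitted effect of over 30% in size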; note: potency is the fitted concentration of half-maximal effect
Summary of the method: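 Viability counter screen using VM7Luc4E2 (full-length ER-alpha, four ERE-luciferase). The cells were treated with compounds alongside ICI-182,780 10.0nM for 22hr, and live-cell protease fluorescence was quantified with CellTiter-Fluor.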

[2] = molecular target: Progesterone receptor (Homo sapiens) (UniProt P06401); assay: qHTS assay to identify small molecule agonists of the progesterone receptor (PR) signaling pathway (AID 1346784; calls by dose curve; note: nearly all actives have a fitted effect of over 30% in size)
Summary of the method: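 Using charcoal-stripped serum (2%) to limit endogenous steroids, PR-UAS-bla HEK 293T cells received compounds for 16 hr at 37C after 6 hr plating; beta-lactamase FRET fluorescence was recorded following 2 hr substrate loading at room temperature.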

[3] = molecular target: Progesterone receptor (Homo sapiens) (UniProt P06401); assay: qHTS assay to identify small molecule antagonists of the progesterone receptor (PR) signaling pathway (AID 1346795; active = well fitted inhibition curve with a large enough effect in the signal ratio in the repeat runs, not every such curve was filed as active; the % refers to the signal ratio)
Summary of the method: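 Inhibition of R5020-induced (1 nM final) beta-lactamase reporter signal in PR-UAS-bla HEK293T cells was scored by FRET fluorescence after overnight (16 hr) compound treatment.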

[4] = qHTS assay to identify small molecule agonists of the progesterone receptor (PR) signaling pathway - cell viability counter screen (AID 1346799; calls by dose curve; note: nearly all actives have a fitted effect of over 45% in size; note: potency is the fitted concentration of half-maximal effect)
Summary of the method: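 Cytotoxicity in PR-bla HEK293T cells: 16 h compound, 37C; CellTiter-Glo added post-FRET read; luminescence after 30 min RT.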

[5] = qHTS assay to identify small molecule antagonists of the TGF-beta/Smad signaling pathway - cell viability counter screen (AID 1346824); note: nearly all actives have a fitted effect of over 50% in size; note: potency is the fitted concentration of half-maximal effect
Summary of the method: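 SBE-bla HEK 293T cells were plated overnight at 37 C, then given compounds in DMSO plus TGF-beta1 (added as 0.25 ng/mL solution) for 5 hr. After the bla read, CellTiter-Glo was added to the same wells and luminescence read after 30 min at room temperature.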

[6] = qHTS assay to identify small molecule agonists of the TGF-beta/Smad signaling pathway - cell viability counter screen (AID 1346829); note: nearly all actives have a fitted effect of over 45% in size; note: potency is the fitted concentration of half-maximal effect
Summary of the method: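 After overnight seating at 37 C and 5% CO2, reporter cells got compounds for 5 hr and FRET substrate for 2 hr; cell viability then came from CellTiter-Glo luminescence.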

[7] = qHTS assay to identify small molecule agonists of the TGF-beta/Smad signaling pathway (AID 1346859; active = well fitted activation curve with a large enough effect in the signal ratio in the repeat runs, not every such curve was filed as active; the % refers to the signal ratio; note: series mostly up to about 77 µM)
Summary of the method: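 Stable Smad binding element-beta-lactamase HEK 293T cells; 5 hr compound exposure at 37 C under 5% CO2; 2 hr room-temperature substrate step; fluorescence excited at 405 nm, collected at 460 nm and 530 nm.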

[8] = molecular target: Thyrotropin-releasing hormone receptor (Homo sapiens) (UniProt P34981); assay: qHTS assay to identify small molecule antagonists of the thyrotropin-releasing hormone receptor (TRHR) signaling pathway (AID 1346877; active = well fitted inhibition curve with a large enough effect in the repeat runs, not every such curve was filed as active; note: series mostly up to about 51 µM)
Summary of the method: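 Following an 18 h incubation at 37 °C and a 2 h calcium dye load, TRHR-HEK293 cells were exposed to compound (5 min, room temperature) and challenged with TRH, 1 nM final.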

[9] = qHTS assay to identify small molecule antagonists of the progesterone receptor (PR) signaling pathway - cell viability counter screen (AID 1346798); note: nearly all actives have a fitted effect of over 50% in size; note: potency is the fitted concentration of half-maximal effect
Summary of the method: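 ATP content as viability readout: CellTiter-Glo luminescence, 30 min room temperature, in PR-UAS-bla HEK293T cells after 16 hr compound/R5020 treatment at 37C and 5% CO2.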

[10] = molecular target: Thyrotropin-releasing hormone receptor (Homo sapiens) (UniProt P34981); assay: qHTS assay to identify small molecule agonists of the thyrotropin-releasing hormone receptor (TRHR) signaling pathway (AID 1346891; calls by dose curve;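 note: HEK293 cells expressing TRHR with calcium dye readout; series mostly up to about 58 µM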)
Summary of the method: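 In 1536-format, 1500 TRHR-Hek293 cells per well grew 18 h, took up calcium dye for 2 h at 37 °C, received compound, and were read kinetically; 15-point titrations, triplicates.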

Thyrotropin-releasing hormone receptor (Homo sapiens), sequence (P34981 whole entry, looked up): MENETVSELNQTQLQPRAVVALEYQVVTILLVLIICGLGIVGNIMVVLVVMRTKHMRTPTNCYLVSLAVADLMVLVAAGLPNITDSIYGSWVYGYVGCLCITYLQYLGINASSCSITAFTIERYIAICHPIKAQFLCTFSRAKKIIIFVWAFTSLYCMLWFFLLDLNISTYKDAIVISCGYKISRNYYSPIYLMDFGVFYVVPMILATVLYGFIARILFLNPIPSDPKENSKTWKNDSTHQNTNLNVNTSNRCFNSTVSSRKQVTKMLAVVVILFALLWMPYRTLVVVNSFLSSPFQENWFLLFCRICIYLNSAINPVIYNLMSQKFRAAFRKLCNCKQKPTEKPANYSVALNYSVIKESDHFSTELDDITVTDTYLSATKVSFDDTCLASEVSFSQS
Progesterone receptor (Homo sapiens), sequence (P06401 whole entry, looked up): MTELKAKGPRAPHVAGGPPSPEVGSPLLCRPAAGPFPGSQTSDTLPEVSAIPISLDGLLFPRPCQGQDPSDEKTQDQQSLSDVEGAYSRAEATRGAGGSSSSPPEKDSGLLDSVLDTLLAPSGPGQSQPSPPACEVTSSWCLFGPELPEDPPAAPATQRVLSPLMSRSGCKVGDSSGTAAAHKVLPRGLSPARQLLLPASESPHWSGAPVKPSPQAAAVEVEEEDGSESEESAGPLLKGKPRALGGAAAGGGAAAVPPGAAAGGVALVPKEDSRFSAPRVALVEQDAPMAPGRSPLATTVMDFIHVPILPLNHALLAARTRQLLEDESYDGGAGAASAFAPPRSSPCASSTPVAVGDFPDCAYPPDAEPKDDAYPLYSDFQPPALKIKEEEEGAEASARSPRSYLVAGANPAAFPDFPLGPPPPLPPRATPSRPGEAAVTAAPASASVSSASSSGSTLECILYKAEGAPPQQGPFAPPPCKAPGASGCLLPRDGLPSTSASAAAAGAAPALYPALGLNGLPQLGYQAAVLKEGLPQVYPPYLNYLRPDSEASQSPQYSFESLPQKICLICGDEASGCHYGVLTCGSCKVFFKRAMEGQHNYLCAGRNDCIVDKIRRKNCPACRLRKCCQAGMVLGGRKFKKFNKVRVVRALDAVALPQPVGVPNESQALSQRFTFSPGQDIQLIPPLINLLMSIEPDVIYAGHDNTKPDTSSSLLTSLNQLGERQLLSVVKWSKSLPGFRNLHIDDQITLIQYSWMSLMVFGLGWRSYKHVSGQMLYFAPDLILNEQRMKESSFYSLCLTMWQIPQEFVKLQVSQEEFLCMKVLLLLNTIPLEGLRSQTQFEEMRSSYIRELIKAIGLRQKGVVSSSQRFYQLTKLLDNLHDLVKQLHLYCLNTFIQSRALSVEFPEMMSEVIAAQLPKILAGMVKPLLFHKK

Row | SMILES | Potency [1] | Potency [2] | Potency [3] | Potency [4] | Potency [5] | Potency [6] | Potency [7] | Potency [8] | Potency [9] | Potency [10]
1 | Cc1cc(O)c(Cl)c(C)c1Cl | inactive | inactive | inactive | inactive | inactive | inactive | inactive | inactive |  | 
2 | CCCCCCCCCCn1cc[n+](CCCCCCCCCC)c1C | 30.7 µM (active) | inactive |  | 30.7 µM (active) | 24.6 µM (active) | 21.9 µM (active) | inactive | inactive | 21.7 µM (active) | inactive
3 | CC(C)c1ccc2c(c1)CC[C@H]1[C@](C)(CN)CCC[C@]21C | inactive | inactive | inactive |  |  |  | inactive |  |  | 
4 | O=C(NO)C1(NS(=O)(=O)c2ccc(Oc3ccc(F)cc3)cc2)CCOCC1 | inactive | inactive | inactive |  | inactive | inactive | inactive | inactive |  | inactive
5 | C=C(C)C(=O)OCC[N+](C)(C)C | inactive | inactive |  | inactive | inactive | inactive | inactive |  |  | 
6 | COc1c(C)c2c(c(O)c1C/C=C(\C)CCC(=O)O)C(=O)OC2 | inactive | inactive |  |  | inactive | inactive |  | inactive | 0.119 µM (active) | 
7 | NNc1nc(-c2ccc([N+](=O)[O-])cc2)cs1 | 24.3 µM (active) | inactive |  |  | inactive |  | inactive | inactive | inactive | inactive
8 | O=C1CCCCCN1SSN1CCCCCC1=O | inactive | inactive |  |  |  |  | inactive | inactive | inactive | 
9 | CCC(CN)=C(c1ccccc1)c1ccccc1 | inactive | inactive |  | inactive | inactive | inactive | inactive | inactive | inactive | inactive
10 | Fc1ccc([C@@H]2CCNC[C@H]2COc2ccc3c(c2)OCO3)cc1 | inactive | inactive |  |  | inactive | inactive | inactive | inactive | inactive | inactive
11 | O=C(OCC1CO1)C1CCCCC1C(=O)OCC1CO1 (stereo unspecified) | inactive | inactive |  |  | inactive | inactive |  |  | inactive | 
12 | NNc1nc(-c2ccc(N)cc2)cs1 | 30.6 µM (active) | inactive |  |  | inactive | inactive | inactive |  | inactive | 
13 | Cn1cc(C(=O)[C@@H]2CCc3nc[nH]c3C2)c2ccccc21 | inactive | inactive |  |  | inactive | inactive | inactive | inactive | 23.7 µM (active) | inactive
14 | O=c1cccccc1O | inactive | inactive |  |  | inactive | inactive | inactive |  | inactive | inactive
15 | O=c1c(-c2ccccc2)c1-c1ccccc1 | inactive | inactive |  | inactive | inactive | inactive | inactive | inactive |  | inactive
16 | CC(C)OC(=O)c1cc2c(OCC(O)CNC(C)(C)C)cccc2[nH]1 (stereo unspecified) | inactive | inactive |  |  | inactive | inactive | inactive | inactive |  | inactive
17 | CCc1oc2ccccc2c1C(=O)c1cc(Br)c(O)c(Br)c1 | inactive | inactive |  |  | inactive | inactive | inactive | inactive |  | inactive
18 | CSc1ccc(/C=C2/C(C)=C(CC(=O)O)c3cc(F)ccc32)cc1 | inactive | inactive |  | inactive | inactive | inactive |  | inactive | inactive | inactive
19 | CCCCN(CCCC)C(=O)N(CCCC)CCCC | inactive | inactive |  | inactive |  | inactive | inactive |  | inactive | 
20 | CCCCCCCCCCCCCCCS(=O)(=O)Oc1ccccc1 | inactive | inactive |  | inactive |  | inactive | inactive | inactive | inactive | inactive
21 | O=C(Oc1ccccc1)c1ccccc1C(=O)Oc1ccccc1 | inactive | inactive |  |  | inactive | inactive | inactive | inactive | inactive | 
22 | O=C(c1ccc(O)cc1O)c1ccc(O)cc1O | inactive | inactive |  | inactive | inactive | inactive | inactive | inactive |  | inactive
23 | N#CC1(c2ccc(F)cc2)CCC(=O)CC1 | inactive | inactive |  | inactive | inactive | inactive | inactive | inactive |  | 
24 | Cc1cccc(CN2CCN(C(c3ccccc3)c3ccc(Cl)cc3)CC2)c1 (stereo unspecified) | inactive | inactive |  |  | inactive | inactive | inactive | inactive | inactive | inactive
25 | Cc1c(C)c2c(c(C)c1O)CCC(C)(COc1ccc(CC3SC(=O)NC3=O)cc1)O2 (stereo unspecified) | inactive | inactive |  |  | inactive | inactive | inactive | inactive |  | 
26 | CN(C)[C@@H]1C(=O)C(C(N)=O)=C(O)[C@@]2(O)C(=O)C3=C(O)c4c(O)cccc4C[C@H]3C[C@@H]12 | inactive | inactive |  | inactive | inactive | inactive |  | inactive | inactive | inactive
27 | S=c1[nH]c2ccccc2s1 | inactive | inactive |  |  | inactive | inactive | inactive | inactive |  | inactive
